# Experimental data reported in PubChem BioAssay (Tox21).
# Unmarked numbers belong to inactive results. Where a call stands in place of a potency, no number is given. Activity calls are given as the source filed them. The call rests on the fitted dose curve.
# Target: Acetylcholinesterase (Homo sapiens) (UniProt P22303)
# Assay: Acetylcholinesterase (AChE) small molecule antagonists: enzyme-based qHTS assay with human liver microsomes (AID 1347399); further: nearly all actives have a fitted effect of over 60% in size
# Conditions: Potency: qHTS inhibition; outcome: qHTS inhibition; series mostly up to 115 µM
# Summary of the method: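 Recombinant human AChE (50 mU/mL in the enzyme mix) and human liver microsomes (0.25 mg/mL final) were preincubated with compound and NADPH (0.25 mg/mL final) for 30 min at 37 C. Acetylthiocholine/DTNB was then added; thiocholine was read colorimetrically after 10 min at room temperature.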
# Sequence of Acetylcholinesterase (Homo sapiens) (P22303 whole entry, looked up): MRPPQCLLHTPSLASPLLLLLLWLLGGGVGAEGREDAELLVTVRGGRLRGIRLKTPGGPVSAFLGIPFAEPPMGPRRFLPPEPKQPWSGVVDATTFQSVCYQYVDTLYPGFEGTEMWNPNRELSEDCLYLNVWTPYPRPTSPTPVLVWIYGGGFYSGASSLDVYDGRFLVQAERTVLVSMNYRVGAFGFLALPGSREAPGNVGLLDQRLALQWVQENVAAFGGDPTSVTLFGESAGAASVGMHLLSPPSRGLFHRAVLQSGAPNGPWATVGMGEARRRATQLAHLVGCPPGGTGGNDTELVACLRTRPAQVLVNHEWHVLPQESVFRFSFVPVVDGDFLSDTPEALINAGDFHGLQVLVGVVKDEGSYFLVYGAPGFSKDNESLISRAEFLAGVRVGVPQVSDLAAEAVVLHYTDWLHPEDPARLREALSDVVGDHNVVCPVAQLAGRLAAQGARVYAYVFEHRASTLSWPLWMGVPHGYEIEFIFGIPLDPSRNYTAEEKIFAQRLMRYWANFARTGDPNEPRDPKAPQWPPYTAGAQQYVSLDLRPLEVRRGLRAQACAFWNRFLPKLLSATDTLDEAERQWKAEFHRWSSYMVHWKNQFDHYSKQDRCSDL
SMILES,Potency,"activity change, negative = inhibition"
FC(F)(F)c1ccccc1-n1ccnc1,inactive,–
O=C(O)Cc1cn(-c2ccccc2)nc1-c1ccc(Cl)cc1,inactive,–
O=C(O)c1ccc(S(=O)(=O)O)cc1C(=O)O,inactive,–
CCCCCC(C)N (stereo not given),inactive,–
C=CCCCCCCCCC(=O)O,inactive,–
CC(C)c1ccc(C(C)C)cc1,inactive,–
Cc1cc2c(C(C)C)c(O)c(O)c(C=O)c2c(O)c1-c1c(C)cc2c(C(C)C)c(O)c(O)c(C=O)c2c1O,inactive,–
C[C@@H]1[C@H](O)[C@@H](C)/C=C/C=C\C=C\C=C\C=C\C=C\C=C\[C@H](O[C@@H]2O[C@H](C)[C@@H](O)[C@H](N)[C@@H]2O)C[C@@H]2O[C@](O)(C[C@@H](O)C[C@@H](O)[C@H](O)CC[C@@H](O)C[C@@H](O)CC(=O)O[C@H]1C)C[C@H](O)[C@H]2C(=O)O (stereo in doubt),inactive,–
Nc1nnnn1-c1ccccc1,inactive,–
C/C(Cl)=C/CCl,inactive,–
CCCCCCCCCCCCCCCCCBr,–,-2.26% [at 23.6 µM]
CC(C)NNC(=O)c1ccncc1,inactive,–
C=C(C)C1CC=C(C)C(=O)C1 (stereo not given),inactive,–
C=C(C)C(=O)OCCCCCCOC(=O)C(=C)C,inactive,–
CCOC(=O)c1cccnc1,inactive,–
CC(=O)c1ccc(O)cc1,inactive,–
CC[C@H](NC(C)C)[C@H](O)c1ccc(O)c2[nH]c(=O)ccc12,inactive,–
ClC/C=C/CCl,inactive,–
C#C[C@]1(O)CC[C@H]2[C@@H]3CCC4=CC(=O)CC[C@@H]4[C@H]3CC[C@@]21CC,inactive,–
CCCCCCCCOCCC#N,inactive,–

SMILES,Potency,"activity change, negative = inhibition"
CC(=O)OCCCc1ccccc1,inactive,–
COc1ccc(C(Cl)=C(c2ccc(OC)cc2)c2ccc(OC)cc2)cc1,inactive,–
CC(=O)c1ccc([N+](=O)[O-])cc1,inactive,–
CCCC(O)C(CC)CO (stereo not given),inactive,–
CCN(CCC#N)c1ccc(N=Nc2c(Cl)cc([N+](=O)[O-])cc2Cl)cc1,inactive,–
C=CCNC(N)=S,inactive,–
O=S(=O)(O)C(F)(F)F,inactive,–
CC(CN(C)C)C(C)(O)Cc1ccc(Cl)cc1 (stereo not given),inactive,–
COC(=O)/C=C\C(=O)OC,inactive,–
CCOC(=O)C(=O)CCCCCCl,inactive,–
NC(N)=O,inactive,–
O=C[C@H](O)[C@H](O)[C@H](O)CO,inactive,–
Cc1cc(C)nc(NS(=O)(=O)c2ccc(N)cc2)n1,inactive,–
CN1C(CSCC(F)(F)F)Nc2cc(Cl)c(S(N)(=O)=O)cc2S1(=O)=O (stereo not given),inactive,–
C=COCC(C)C,inactive,–
CO[C@@]1(NC(=O)CSCC#N)C(=O)N2C(C(=O)O)=C(CSc3nnnn3C)CS[C@@H]21,inactive,–
Cc1ccc(C)c([N+](=O)[O-])c1,inactive,–
OCC1CC2CC1C1CCC(CO)C21 (stereo not given),inactive,–
CC(=O)O[C@]1(C(C)=O)CC[C@H]2[C@@H]3C=C(C)C4=CC(=O)CC[C@]4(C)[C@H]3CC[C@@]21C,inactive,–
O=C[C@@H](O)[C@H](O)[C@H](O)CO,inactive,–
